Bioassay records from PubChem.
DT40 TDP1 CPT – DT40-hTDP1 cell growth loss with CPT. 420,000 compounds, 12% hits. chicken DT40 Tdp1-/-;hTDP1 cells + 20 nM CPT, ATP luminescence, 48 h. Potency, µM (series often up to 46.2 µM), for inactives: at the highest dose activity change, negative = growth inhibition, actives largely listed as inhibitors. AID 686979; further: potency means the concentration at half of the fitted maximal effect; nearly all actives have a fitted effect of over 55% in size
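Chicken DT40 Tdp1-/- cells complemented with human TDP1, 400 cells/well, exposed to compounds plus 20 nM camptothecin for at least 48 h at 37 C; viability read as ATP content by CellTiter-Glo luminescence.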
TDP1 cell noCPT – qHTS for Inhibitors of human tyrosyl-DNA phosphodiesterase 1 (TDP1): qHTS in cells in absence of CPT | DT40 Tdp1-/- hTDP1 cells, no CPT, ATP luminescence, 48 h | Potency, µM (titrated, usually from 46.2 µM), for the others: top-dose activity change, negative = growth inhibition, most hits filed as inhibitors | 420,000 compounds, 15% hits; further: potency means the concentration at half of the fitted maximal effect; nearly all actives have a fitted effect of over 55% in size
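Readout: luminescence from CellTiter-Glo after 30 min in the dark at RT. Cells: DT40 Tdp1-/- with stable hTDP1, 400/well. Exposure: compounds alone, ≥48 hr, 37 °C.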
HT1080 IDH1KD tx – kills HT-1080 cells with IDH1 knockdown. HT-1080 IDH1 knockdown viability, ATP luminescence, 48 h. Potency, µM (top dose mostly 46.1 µM), for the others: at the top dose activity, negative = toxicity, most hits filed as cytotoxic. 360,000 compounds, 2% hits. AID 686971;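 further: potency means the concentration at half of the fitted maximal effect; 0% = DMSO wells and -100% = cell-free medium wells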
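HT-1080-IDH1KD cells (IDH1 knocked down), 750/well in RPMI with 5% FBS, treated with compound 48 h at 37 degrees C. Viability by CellTiter-Glo luminescence, normalised to DMSO and no-cell wells; concentration-response curves classed.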
ELG1 DNA repair – inhibitors of ELG1-dependent DNA repair in HEK293T cells. Potency, µM (titrated, usually from 46.1 µM), inactives show at the top dose activity change, negative = inhibition, most hits filed as inhibitors. 330,000 compounds, 2.3% hits. HEK293T ELG1-luciferase reporter, luminescence, 16 h; DNA damage induced by 5-fluorouridine. AID 504467; further: potency means the concentration at half of the fitted maximal effect; nearly all actives have a fitted effect of over 55% in size
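Step one: seed 2,000 cells per well. Step two: pin-transfer compound or DMSO alongside 5-fluorouridine. Step three: incubate 16 hr, 37 °C, 5% CO2. Step four: add ONE-Glo, wait 30 min, read luminescence.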
HT1080NT lethal – kills 2HG-producing HT-1080-NT fibrosarcoma cells; AID 686970; Potency, µM (doses to about 46.1 µM), for inactives: at the highest dose activity, negative = less viability, actives largely listed as cytotoxic; 360,000 compounds, 1.6% hits; HT-1080-NT fibrosarcoma viability, CellTiter-Glo ATP luminescence, 48 h;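 further: NT is the 2HG producing partner of a matched IDH1 knockdown line; potency means the concentration at half of the fitted maximal effect; 0% = DMSO-treated cells and -100% = media-only wells without cells; nearly all actives have a fitted effect of over 55% in size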
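Viability of the 2HG-overproducing fibrosarcoma line after 48 hours of compound exposure at 37 degrees C was determined by luminescence with CellTiter-Glo, and concentration-effect curves were then fitted and categorized.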
IL1B secr inh – inhibitors of inflammasome signaling (IL-1 beta secretion); THP-1 LPS/ATP IL-1B secretion, AlphaLISA, 16 h; active compounds read low; activity change, % at 57.5 µM; 360,000 compounds, 4.7% hits; AID 743279; in the data active means activity change below about -50%; inconclusive means mostly about -30% to -49%
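Secreted IL-1B measured by AlphaLISA bead assay after 16 h compound exposure of THP-1 cells; compounds (final up to 57.5 uM) added 1 h before LPS (250 ng/mL) and ATP (1.25 mM) stimulation; lower signal means less secretion.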
Starred values were filed as active, the others as inactive; ? = inconclusive; . = not tested or not shown; [ ] = dose if it differs, or a comment. A selection: hits, their analogues and other compounds. The true share with any hit is near 19%. Unless noted, the call rests on the fitted dose curve; in most records, active means well fitted curve in the direction sought with a large enough effect; inconclusive means small, poorly fitted or top-dose-only effect, or another doubt; inactive means no such curve, though single readings can be large; an effect the other way counts as inactive or inconclusive. Unless noted, on the % scale 0 is the no-effect control and ±100 the full control effect.

SMILES | DT40 TDP1 CPT | TDP1 cell noCPT | HT1080 IDH1KD tx | ELG1 DNA repair | HT1080NT lethal | IL1B secr inh
O=C1NCCCc2c1oc1ccc(O)cc21 | ? | ? | -17% | ? | 6% | 13
COc1ccccc1N1CCN(Cc2cc(COC(C)C)c3cccnc3c2O)CC1 | 4.6µM* | 4.6µM* | . | . | . | .
Cc1ccc(-n2c(-c3ccccc3)c[n+]3c2CCC3)cc1 | 1µM* | 0.65µM* | 5.8µM* | 1.6µM* | ? | -73*
NC(=O)C1CCN(C(=O)CNC(=O)c2ccc(F)cc2)CC1 | -4% | 0% | -1% | 5% | 9% | 0
COc1ccc(C(NC(C)=O)c2nccc3cc(OC)c(OC)cc23)cc1OC (stereo not drawn) | -10% | 3% | 1% | 16% | 3% | 0
CCC(C)NC(=O)c1cn(-c2cccc(OC)c2)c(=O)c2ccccc12 (stereo not drawn) | 24% | 8% | 13% | 6% | 4% | -18
CCc1nc(N2CCN(C(=O)CCl)CC2)c2c3c(sc2n1)CC(C)CC3 (stereo not drawn) | 3.3µM* | 6.5µM* | 21µM* | -20% | 21µM* | -96*
O=C(CN1CCN(Cc2ccccc2)CC1)Nc1ccc2c(c1)CCC2 | 2% | ? | -17% | ? | -5% | -86*
O=C(Cn1c(=O)c(C(F)(F)F)nc2ccccc21)Nc1ccc(Br)cc1F | -30% | 5% | . | . | . | .
COc1ccc(-c2ccc(C(=O)NCCc3ccccc3)c3occc23)c(C)c1 | 21µM* | 21µM* | ? | . | ? | -15
Cn1c(N)c(C(=O)COC(=O)/C=C/c2ccc(Cl)cc2)c(=O)n(C)c1=O | ? | ? | 7% | -14% | 2% | 15
CCNC(=S)N1CCN(c2nc(CC)nc3sc4c(c23)CCCC4)CC1 | ? | ? | -11% | ? | -8% | -57*
O=C(NCC(c1cccs1)N1CCOCC1)c1cc2ccccc2oc1=O (stereo not drawn) | ? | ? | -1% | ? | -7%[9.24 µM] | -7
COc1ccc(-c2coc3c(C(=O)NCc4cccc(Cl)c4)cccc23)c(C)c1 | 15µM* | 15µM* | -6% | . | ? | -11
O=C(Nc1nnc([C@@H]2C[C@H](O)[C@@H](CO)O2)s1)Nc1ccccc1C(F)(F)F | -8% | -15% | 16% | . | 0% | -12
COc1ccccc1/C=C/C(=O)OCC(=O)NCc1ccco1 | 18µM* | ? | 16% | 9% | 14% | 32
O=Cc1c(NCCN2CCCC2)c2ccccc2[nH]c1=O | 11% | -4% | 2% | 7% | 6% | 9
COC(=O)C1=C(C)N(Cc2ccccc2)C(=NCc2cccc(C(F)(F)F)c2)N[C@H]1c1cccc(C(F)(F)F)c1 | 3.3µM* | 3.7µM* | ? | 18µM* | ? | -101*
O=C(COC(=O)CCNS(=O)(=O)c1ccccc1)NC(=O)c1ccccc1 | 0% | -14% | 4% | 16% | 9% | 15
Cc1ccc(C(c2sc3nc(-c4ccco4)nn3c2O)N2CCCC2)cc1 (stereo not drawn) | 8% | 1% | . | . | . | .
COC(=O)c1c(-c2ccc(F)cc2)noc1N | -15% | -19% | 11µM* | ? | 6%[9.24 µM] | -8
COCCn1c(SCC(=O)Nc2sccc2C(N)=O)nc2cc(Cl)ccc2c1=O | ? | ? | ? | 23µM* | ? | -54*
CC1=CC(C)(C)N(C(=O)CN2C(=O)c3ccccc3C2=O)c2ccccc21 | ? | ? | 1% | 1% | 10% | 1
CCOc1ccc(-c2cc3c(=O)n(Cc4nc(-c5ccccc5OCC)oc4C)ccn3n2)cc1Cl | -6% | -1% | . | . | . | .
c1ccc(-c2nnc(-c3ccccn3)nn2)nc1 | 15µM* | ? | -13% | . | -9% | 3
